Data published in PubChem BioAssay (Tox21).
Unmarked numbers belong to inactive results. Results filed as inconclusive are left out. Where a call stands in place of a potency, no number is given. Activity calls are given as the source filed them. Calls follow the shape of the dose curve; as a rule, active = well fitted curve in the direction sought with a large enough effect in the repeat runs; inconclusive = weak or mixed curves; inactive = no such curve, though single readings can be large; an effect the other way counts as inactive or inconclusive.

Tests used:
[1] = Human pregnane X receptor (PXR) small molecule agonists, qHTS cell viability counter screen (AID 1346977); also: nearly all actives have a fitted effect of over 50% in size; also: potency is read from the fitted curve at half-maximal effect
Method in brief: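 Same-well viability read: CellTiter-Fluor added after 23 hr compound exposure, fluorescence measured 1 hr later. Cells were PXR-Luc HepG2 seeded at 2,000/well in 5% charcoal-stripped FBS medium, rested 5 hr before dosing at 37 C.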

[2] = Caspase-3/7 induction in HepG2 cells by small molecules, qHTS assay (AID 1346978); also: nearly all actives have a fitted effect of over 15% in size
Method in brief: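 Caspase-3/7 induction was measured by Caspase-Glo 3/7 luminescence (30 min, room temperature) after a 17 hr compound exposure of wild-type HepG2 cells seeded at 2,000 per well and pre-incubated 5 hr.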

[3] = Caspase-3/7 induction in CHO-K1 cells by small molecules, qHTS cell viability counter screen (AID 1346979); also: nearly all actives have a fitted effect of over 35% in size; also: potency is read from the fitted curve at half-maximal effect
Method in brief: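 Cytotoxicity counter screen: CellTiter-Fluor added to compound-treated wild-type CHO-K1 cells at 16 h (37C, 5% CO2), fluorescence measured 1 h later; same wells as caspase-3/7 measurement.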

[4] = Caspase-3/7 induction in CHO-K1 cells by small molecules, qHTS assay (AID 1346980); also: nearly all actives have a fitted effect of over 15% in size
Method in brief: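 Luminescent Caspase-Glo 3/7 read (30min, room temperature) quantified apoptosis induction. Cells were wild-type CHO-K1, treated with compound for 17hr at 37 C and 5% CO2.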

[5] = Caspase-3/7 induction in HepG2 cells by small molecules, qHTS cell viability counter screen (AID 1346981); also: nearly all actives have a fitted effect of over 30% in size; also: potency is read from the fitted curve at half-maximal effect
Method in brief: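 HepG2, WT, 2,000 cells/well; 5 hr pre-incubation 37 C/5% CO2; compound pin-transferred from DMSO; 16 hr exposure; CellTiter-Fluor, 1 hr; fluorescence read.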

[6] = molecular target: Nuclear receptor subfamily 1 group I member 2 (Rattus norvegicus) (UniProt Q9R1A7); test: Rat pregnane X receptor (rPXR) activation by small molecules, qHTS assay (AID 1346983); conditions: rPXR luciferase reporter cells, One-Glo luminescence, 24 h; max activation: stronger effect = higher value; also: nearly all actives have a fitted effect of over 20% in size
Method in brief: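 Luminescent readout (One-Glo luciferase, 30 min room temperature) followed 24 hr compound treatment at 37 C of rPXR cells plated 2,000 per well and preincubated 5hr; qHTS format with compounds delivered in DMSO.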

[7] = molecular target: Cytochrome P450 2D6 (Homo sapiens) (UniProt P10635); test: Cytochrome P450 Family 2 Subfamily D Member 6 (CYP2D6) small molecule antagonists: luciferase reporter qHTS assay (AID 1671196); also: nearly all actives have a fitted effect of over 50% in size; also: potency is read from the fitted curve at half-maximal effect
Method in brief: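 Read-out is luminescence from luciferin formed by CYP2D6 turnover of a proluciferin substrate, recorded as relative luminescence units. Reactions ran 1 h at room temperature after NADPH regeneration solution was added.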

[8] = molecular target: Cytochrome P450 2C9 (Homo sapiens) (UniProt P11712); test: Cytochrome P450 Family 2 Subfamily C Member 9 (CYP2C9) small molecule antagonists: luciferase reporter qHTS assay (AID 1671198); also: nearly all actives have a fitted effect of over 50% in size; also: potency is read from the fitted curve at half-maximal effect
Method in brief: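 Enzyme-substrate mix preincubated with compound 10 min at room temperature; reaction started with NADPH regeneration solution, 1 h 37C. Luminescent luciferin product read after 20 min detection reagent.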

[9] = molecular target: Cytochrome P450 1A2 (Homo sapiens) (UniProt P05177); test: Cytochrome P450 Family 1 Subfamily A Member 2 (CYP1A2) small molecule antagonists: luciferase reporter qHTS assay (AID 1671199); also: nearly all actives have a fitted effect of over 50% in size; also: potency is read from the fitted curve at half-maximal effect
Method in brief: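 P450-Glo CYP1A2, 1536-well qHTS: enzyme/proluciferin substrate + cpd (DMSO), 10 min RT; NADPH regen, 1 h RT; detection reagent, 20 min; luminescence, RLU.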

[10] = molecular target: Voltage-gated inwardly rectifying potassium channel KCNH2 (Homo sapiens) (UniProt Q12809); test: Human Ether-a-go-go-Related Gene (hERG) channel small molecule antagonists: fluorescence cell-based qHTS assay (AID 1671200)
Method in brief: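 Thallium flux as potassium surrogate: FluxOR II dye loaded 1 h at room temperature into hERG-expressing U2OS cells, then stimulus buffer added after 10 min. Kinetic 480 nm excitation/540 nm emission read, 2 min.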

[11] = molecular target: Cytochrome P450 2C19 (Homo sapiens) (UniProt P33261); test: Cytochrome P450 Family 2 Subfamily C Member 19 (CYP2C19) small molecule antagonists: luciferase reporter qHTS assay (AID 1671197); also: nearly all actives have a fitted effect of over 65% in size; also: potency is read from the fitted curve at half-maximal effect
Method in brief: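 P450-Glo CYP2C19 system: enzyme-substrate mix with compound 10 min at room temperature, then NADPH regeneration solution, 1 h at 37C. Proluciferin-to-luciferin conversion detected by luminescence after 20 min with detection reagent; ketoconazole as positive control.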

[12] = molecular target: Cytochrome P450 3A4 (Homo sapiens) (UniProt P08684); test: Cytochrome P450 Family 3 Subfamily A Member 4 (CYP3A4) small molecule antagonists: luciferase reporter qHTS assay (AID 1671201); also: nearly all actives have a fitted effect of over 50% in size; also: potency is read from the fitted curve at half-maximal effect
Method in brief: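 Recombinant human CYP3A4 converts a proluciferin substrate to luciferin over 1 h at room temperature after NADPH regeneration solution is added (compound preincubated 10 min); detection reagent stops reaction, luminescence read 20 min later as relative units.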

[13] = molecular target: Nuclear receptor subfamily 1 group I member 2 (Homo sapiens) (UniProt O75469); test: Human pregnane X receptor (PXR) small molecule agonists, qHTS assay (AID 1346982); also: nearly all actives have a fitted effect of over 35% in size; also: potency is read from the fitted curve at half-maximal effect
Method in brief: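 Luciferase signal from ONE-Glo (30 min, room temperature) measured activation of hPXR-driven CYP3A4 reporter expression in PXR-Luc HepG2 cells treated with compounds for 24 hr at 37 C.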

[14] = molecular target: Nuclear receptor subfamily 1 group I member 2 (Homo sapiens) (UniProt O75469); test: CYP3A4 induction through human pregnane X receptor (PXR) by small molecules, qHTS assay (AID 1346984); also: nearly all actives have a fitted effect of over 40% in size
Method in brief: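 Luminescence readout: luciferase signal after One-Glo (30 min, room temperature), following 3 h at 37C with 3uM final Luciferin-IPA P450 substrate. Cells were DPX-2 (HepG2, PXR/CYP3A4-luc co-transfected) dosed for 24 h.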

[15] = molecular target: Nuclear receptor subfamily 1 group I member 2 (Homo sapiens) (UniProt O75469); test: Human pregnane X receptor (PXR) activation by small molecules, qHTS assay (AID 1346985); also: nearly all actives have a fitted effect of over 40% in size
Method in brief: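 DPX-2 cells (HepG2 co-transfected with a PXR response element and a CYP3A4-promoter luciferase construct) were seeded at 2,000 per well, rested 5 hr at 37C, then exposed to DMSO-dissolved compounds for 24 hr. Activation was read as luciferase luminescence.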

Chain of Voltage-gated inwardly rectifying potassium channel KCNH2 (Homo sapiens) (Q12809 whole entry, looked up): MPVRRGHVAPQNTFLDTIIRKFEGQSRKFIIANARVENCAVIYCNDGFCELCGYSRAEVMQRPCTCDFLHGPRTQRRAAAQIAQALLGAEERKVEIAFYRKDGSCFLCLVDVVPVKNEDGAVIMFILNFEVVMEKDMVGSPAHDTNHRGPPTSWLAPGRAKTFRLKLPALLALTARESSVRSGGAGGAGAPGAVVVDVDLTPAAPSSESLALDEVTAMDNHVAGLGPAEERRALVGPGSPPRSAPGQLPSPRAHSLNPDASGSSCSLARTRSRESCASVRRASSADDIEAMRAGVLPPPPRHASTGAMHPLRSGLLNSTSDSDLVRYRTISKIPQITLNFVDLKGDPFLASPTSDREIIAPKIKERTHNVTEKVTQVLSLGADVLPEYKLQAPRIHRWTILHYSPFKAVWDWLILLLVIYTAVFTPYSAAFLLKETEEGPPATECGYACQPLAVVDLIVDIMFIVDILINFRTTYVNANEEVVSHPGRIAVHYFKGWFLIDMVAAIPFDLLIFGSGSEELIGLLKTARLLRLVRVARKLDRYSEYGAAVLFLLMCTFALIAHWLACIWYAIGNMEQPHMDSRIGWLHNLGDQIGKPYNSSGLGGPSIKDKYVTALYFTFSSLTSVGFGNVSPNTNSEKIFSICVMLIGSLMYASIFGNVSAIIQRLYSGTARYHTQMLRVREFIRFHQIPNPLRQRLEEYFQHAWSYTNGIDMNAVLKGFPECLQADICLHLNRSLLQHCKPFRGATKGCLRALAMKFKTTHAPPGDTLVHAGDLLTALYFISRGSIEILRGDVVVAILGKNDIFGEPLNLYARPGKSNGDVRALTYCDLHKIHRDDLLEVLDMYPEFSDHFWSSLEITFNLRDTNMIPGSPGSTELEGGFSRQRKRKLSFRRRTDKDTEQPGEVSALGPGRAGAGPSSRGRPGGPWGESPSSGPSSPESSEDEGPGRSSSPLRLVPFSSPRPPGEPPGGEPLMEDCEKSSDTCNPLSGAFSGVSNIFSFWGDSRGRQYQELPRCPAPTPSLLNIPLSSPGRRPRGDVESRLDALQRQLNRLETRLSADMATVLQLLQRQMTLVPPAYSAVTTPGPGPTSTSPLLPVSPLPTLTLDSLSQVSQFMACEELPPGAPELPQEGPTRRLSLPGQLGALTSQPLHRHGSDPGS
Chain of Cytochrome P450 2C9 (Homo sapiens) (P11712 whole entry, looked up): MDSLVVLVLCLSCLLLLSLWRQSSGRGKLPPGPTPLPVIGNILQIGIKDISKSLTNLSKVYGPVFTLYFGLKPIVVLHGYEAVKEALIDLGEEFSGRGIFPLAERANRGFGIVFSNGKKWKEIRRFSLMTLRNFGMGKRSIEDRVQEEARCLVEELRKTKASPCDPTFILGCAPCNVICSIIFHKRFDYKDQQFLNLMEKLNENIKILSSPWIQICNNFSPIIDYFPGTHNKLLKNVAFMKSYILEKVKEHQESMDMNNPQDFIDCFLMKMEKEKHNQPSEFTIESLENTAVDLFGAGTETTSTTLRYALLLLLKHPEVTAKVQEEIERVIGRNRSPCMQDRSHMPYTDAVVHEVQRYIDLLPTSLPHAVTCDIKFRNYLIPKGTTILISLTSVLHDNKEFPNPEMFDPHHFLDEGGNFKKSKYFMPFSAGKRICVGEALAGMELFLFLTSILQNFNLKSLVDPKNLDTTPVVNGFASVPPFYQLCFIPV
Chain of Nuclear receptor subfamily 1 group I member 2 (Rattus norvegicus) (Q9R1A7 whole entry, looked up): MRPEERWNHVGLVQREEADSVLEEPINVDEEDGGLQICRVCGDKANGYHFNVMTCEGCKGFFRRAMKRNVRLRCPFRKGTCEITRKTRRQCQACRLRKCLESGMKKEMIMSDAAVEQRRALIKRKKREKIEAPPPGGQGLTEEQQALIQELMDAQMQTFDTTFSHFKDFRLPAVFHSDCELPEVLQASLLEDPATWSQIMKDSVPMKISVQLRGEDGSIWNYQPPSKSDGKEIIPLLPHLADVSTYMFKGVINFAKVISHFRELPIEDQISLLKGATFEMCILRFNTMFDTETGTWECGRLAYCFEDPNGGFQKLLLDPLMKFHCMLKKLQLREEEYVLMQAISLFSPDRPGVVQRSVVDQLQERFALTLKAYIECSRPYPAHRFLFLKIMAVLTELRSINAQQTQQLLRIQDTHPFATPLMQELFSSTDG
Chain of Cytochrome P450 1A2 (Homo sapiens) (P05177 whole entry, looked up): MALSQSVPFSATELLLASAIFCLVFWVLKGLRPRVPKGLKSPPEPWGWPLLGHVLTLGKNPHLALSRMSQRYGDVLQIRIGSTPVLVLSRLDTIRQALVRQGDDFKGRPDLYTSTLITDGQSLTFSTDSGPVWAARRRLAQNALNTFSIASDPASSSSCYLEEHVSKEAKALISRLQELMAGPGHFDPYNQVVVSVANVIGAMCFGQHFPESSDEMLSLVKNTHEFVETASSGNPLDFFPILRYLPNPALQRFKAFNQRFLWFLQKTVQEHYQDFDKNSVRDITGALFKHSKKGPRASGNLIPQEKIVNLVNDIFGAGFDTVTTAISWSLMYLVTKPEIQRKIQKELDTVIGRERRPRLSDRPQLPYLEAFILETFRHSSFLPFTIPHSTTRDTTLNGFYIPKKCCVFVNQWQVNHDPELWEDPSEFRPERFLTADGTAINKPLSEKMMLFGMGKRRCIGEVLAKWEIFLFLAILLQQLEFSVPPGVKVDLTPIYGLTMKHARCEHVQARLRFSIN
Chain of Cytochrome P450 2D6 (Homo sapiens) (P10635 whole entry, looked up): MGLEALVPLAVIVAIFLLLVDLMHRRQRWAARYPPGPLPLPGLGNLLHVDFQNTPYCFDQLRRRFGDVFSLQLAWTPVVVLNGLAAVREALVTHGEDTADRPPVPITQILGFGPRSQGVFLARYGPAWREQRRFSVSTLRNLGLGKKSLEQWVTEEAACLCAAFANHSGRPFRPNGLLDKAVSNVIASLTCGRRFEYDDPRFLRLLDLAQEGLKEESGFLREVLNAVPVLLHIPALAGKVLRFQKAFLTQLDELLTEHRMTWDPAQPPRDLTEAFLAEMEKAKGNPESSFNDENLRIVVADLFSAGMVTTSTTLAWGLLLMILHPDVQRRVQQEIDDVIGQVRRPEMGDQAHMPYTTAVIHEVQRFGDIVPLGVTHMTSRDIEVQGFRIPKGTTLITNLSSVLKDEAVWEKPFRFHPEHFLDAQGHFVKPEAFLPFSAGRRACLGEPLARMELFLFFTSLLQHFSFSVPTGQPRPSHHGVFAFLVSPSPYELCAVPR
Chain of Cytochrome P450 2C19 (Homo sapiens) (P33261 whole entry, looked up): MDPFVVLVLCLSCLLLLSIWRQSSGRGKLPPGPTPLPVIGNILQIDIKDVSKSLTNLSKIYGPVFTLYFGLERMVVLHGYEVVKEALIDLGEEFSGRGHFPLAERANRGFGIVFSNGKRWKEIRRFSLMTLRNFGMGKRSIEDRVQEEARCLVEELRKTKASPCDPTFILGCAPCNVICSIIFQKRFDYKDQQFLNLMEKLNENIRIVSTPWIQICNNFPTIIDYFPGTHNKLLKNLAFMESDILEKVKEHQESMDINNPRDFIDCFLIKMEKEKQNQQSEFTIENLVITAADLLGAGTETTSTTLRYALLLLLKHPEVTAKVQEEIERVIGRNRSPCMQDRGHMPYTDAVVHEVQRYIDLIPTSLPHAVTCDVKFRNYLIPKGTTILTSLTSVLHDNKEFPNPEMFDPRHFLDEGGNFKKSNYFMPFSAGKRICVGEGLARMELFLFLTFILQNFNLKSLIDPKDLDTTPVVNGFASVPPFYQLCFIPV
Chain of Cytochrome P450 3A4 (Homo sapiens) (P08684 whole entry, looked up): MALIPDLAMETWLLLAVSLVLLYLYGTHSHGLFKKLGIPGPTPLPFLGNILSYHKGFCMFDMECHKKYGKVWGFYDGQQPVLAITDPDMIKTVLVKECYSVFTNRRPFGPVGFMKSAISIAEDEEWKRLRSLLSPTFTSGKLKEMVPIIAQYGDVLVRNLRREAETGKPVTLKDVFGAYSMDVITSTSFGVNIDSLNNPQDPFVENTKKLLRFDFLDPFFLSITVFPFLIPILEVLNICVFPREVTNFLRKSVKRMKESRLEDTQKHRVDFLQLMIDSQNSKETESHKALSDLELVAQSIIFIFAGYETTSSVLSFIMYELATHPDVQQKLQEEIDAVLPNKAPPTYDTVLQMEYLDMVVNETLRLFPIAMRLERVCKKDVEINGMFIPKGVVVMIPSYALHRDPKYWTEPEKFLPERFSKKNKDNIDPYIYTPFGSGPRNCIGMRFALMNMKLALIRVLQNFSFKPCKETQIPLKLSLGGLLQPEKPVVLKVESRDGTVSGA
Chain of Nuclear receptor subfamily 1 group I member 2 (Homo sapiens) (O75469 whole entry, looked up): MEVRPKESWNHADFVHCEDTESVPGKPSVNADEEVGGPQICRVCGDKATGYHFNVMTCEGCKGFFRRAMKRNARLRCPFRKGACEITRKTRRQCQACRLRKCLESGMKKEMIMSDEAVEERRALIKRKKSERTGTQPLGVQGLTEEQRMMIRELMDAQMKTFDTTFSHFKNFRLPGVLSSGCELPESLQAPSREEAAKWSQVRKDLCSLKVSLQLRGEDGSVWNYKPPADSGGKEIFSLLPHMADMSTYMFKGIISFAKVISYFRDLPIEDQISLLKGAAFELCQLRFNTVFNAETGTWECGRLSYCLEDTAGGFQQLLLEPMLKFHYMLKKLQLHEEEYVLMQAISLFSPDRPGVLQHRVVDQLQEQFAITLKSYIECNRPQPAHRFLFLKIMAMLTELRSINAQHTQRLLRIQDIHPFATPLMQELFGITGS

Row | SMILES | Potency [1] | Potency [2] | Potency [3] | outcome [4] | Potency [5] | max activation [6] [%] | Potency [7] | Potency [8] | Potency [9] | Potency [10] | Potency [11] | Potency [12] | Potency [13] | Potency [14] | Potency [15]
1 | CC(=O)OCC1=C(C(=O)O)N2C(=O)[C@@H](NC(=O)CSc3ccncc3)[C@H]2SC1 | inactive | inactive | inactive | inactive | inactive | -5.99 | 11 µM (active) | 13.8 µM (active) | inactive | inactive |  |  |  |  | 
2 | C=Cc1ccc(OC(C)=O)cc1 | inactive | inactive | inactive | inactive | inactive |  | inactive | inactive |  | inactive | inactive | inactive |  |  | 
3 | CNC1CCCN(c2c(F)cc3c(=O)c(C(=O)O)cn(C4CC4)c3c2OC)C1 (stereo not drawn) | inactive | inactive | inactive | inactive |  | -1.63 | inactive | inactive | inactive |  | inactive | inactive | inactive | inactive | inactive
4 | O=NN(CCCl)C(=O)NCCCl | inactive | inactive | inactive | inactive | inactive |  |  |  |  | inactive |  |  |  |  | 
5 | CC(C(=O)O)c1ccc(C(=O)c2cccs2)cc1 (stereo not drawn) | inactive | inactive | inactive | inactive | inactive | -2.97 | inactive | 7.76 µM (active) |  | inactive |  |  |  |  | 
6 | Cc1cc(CCC(=O)OCCOCCOCCOC(=O)CCc2cc(C)c(O)c(C(C)(C)C)c2)cc(C(C)(C)C)c1O | inactive | inactive | inactive | inactive | inactive |  | 9.78 µM (active) | 0.617 µM (active) | inactive | inactive | 2.76 µM (active) | 2.46 µM (active) |  |  | 
7 | O=c1[nH][nH]c(=O)c2cc([N+](=O)[O-])ccc12 | inactive | inactive | inactive | inactive |  |  | inactive | inactive |  | inactive | inactive | inactive | inactive |  | 
8 | CC(CN(CCN(CC(C)OCCO)CC(C)OCCO)CC(C)OCCO)OCCO (stereo not drawn) | inactive | inactive | inactive | inactive |  |  |  |  | inactive | inactive | 86.1 µM (active) |  | 3.31 µM (active) |  | 
9 | O=S(=O)(Cl)c1c(Cl)cccc1Cl | inactive | inactive | inactive | inactive |  |  | 25.1 µM (active) | inactive |  | inactive | inactive |  | inactive |  | 
10 | C=C(C)c1ccccc1 | inactive | inactive | inactive | inactive | inactive |  |  | inactive |  | inactive | inactive |  | inactive |  | 
11 | O=C(O)CNC(=O)c1ccccc1I | inactive | inactive | inactive | inactive |  | 0.066 | inactive | inactive |  | inactive |  |  | inactive | inactive | inactive
12 | CC1=C2[C@@H]([C@H](C)CC[C@H]2/C=C(\C)C(=O)O)[C@H](O)C1 | inactive | inactive | inactive | inactive | inactive |  |  | inactive | inactive | inactive | inactive |  | inactive |  | 
13 | Nc1ccc(N=Nc2ccc(N)cc2)cc1 | 21.7 µM (active) | inactive | 24.3 µM (active) | inactive | 27.3 µM (active) |  | inactive |  | 10 µM (active) | inactive |  | 5.02 µM (active) | inactive |  | 
14 | O=C(C(=O)c1ccco1)c1ccco1 | inactive | inactive | inactive | inactive | inactive |  |  | inactive |  | inactive | 80.4 µM (active) |  | inactive |  | 
15 | Nc1ccc(NC(=O)c2ccc(N)cc2)cc1 | inactive | inactive | inactive | inactive | inactive |  | inactive |  | inactive | inactive |  |  | inactive |  | 
16 | Nc1ccc(S(=O)(=O)NCc2ccccc2)cc1 | inactive |  | inactive | inactive | inactive | -1.8 | inactive | inactive |  | inactive | 2.19 µM (active) |  | inactive | inactive | inactive
17 | Cc1ccc2nc(N)[nH]c(=O)c2c1Sc1ccncc1 | inactive | inactive |  | inactive |  | -1.84 | 15.5 µM (active) | 5.49 µM (active) | 2.88 µM (active) | inactive | 1.55 µM (active) |  | inactive |  | 
18 | Nc1nc(-c2ccc([N+](=O)[O-])cc2)cs1 | inactive | inactive |  | inactive |  |  | inactive |  | 5.08 µM (active) | inactive | 3.6 µM (active) |  | 9.79 µM (active) |  | 
19 | NC(=O)c1ccccc1[N+](=O)[O-] | inactive |  | inactive | inactive | inactive |  | inactive | inactive |  | inactive | inactive | inactive | inactive |  | 
20 | C1=CCC2CC=CC2C1 (stereo not drawn) | inactive |  | inactive | inactive | inactive |  | inactive | inactive |  | inactive | 70.9 µM (active) |  | 54.4 µM (active) |  | 
